Results filed as inconclusive are left out. Entries that show only a call come without a potency. Calls of active or inactive are those of the source. The call rests on the fitted dose curve; in most records, active means well fitted inhibition curve with a large enough effect; inconclusive means small, poorly fitted or top-dose-only effect; inactive means flat fitted curve, though single readings scatter.
These compounds were tested against Calcium and integrin-binding protein 1 (Homo sapiens) (UniProt Q99828) (assay: Primary qHTS for Identification of Calcium Integrin Binding Protein 1 (CIB1) Competitor (AID 1508620;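 further: GST tagged CIB1 binding a fluorescein labelled alphaIIb integrin peptide tracer; top concentration of the series differs between compounds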)). Conditions: CIB1-GST / FITC-alphaIIb peptide fluorescence polarization; series mostly up to 114 µM.
How it was run: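 Fluorescence polarization competition: CIB1-GST (1 uM final) preincubated with compound 15 min at room temperature, then FITC-labeled alphaIIb peptide (100 nM final) added for another 15 min. Polarization read at Ex 480/Em 540.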

Chain of Calcium and integrin-binding protein 1 (Homo sapiens) (Q99828 whole entry, looked up): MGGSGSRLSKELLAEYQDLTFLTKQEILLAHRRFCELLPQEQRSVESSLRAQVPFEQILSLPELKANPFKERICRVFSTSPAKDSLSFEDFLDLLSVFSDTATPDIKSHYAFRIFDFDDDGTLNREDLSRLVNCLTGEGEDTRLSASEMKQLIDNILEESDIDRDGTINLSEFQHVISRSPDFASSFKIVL

Structure (SMILES) | Potency | activity change, negative = inhibition
CCNC(=O)Nc1ccc(-c2nc3c(c(N4CCOC[C@@H]4C)n2)CCN(c2ncccn2)C3)cc1 | inactive | –
CC1OC(OCC2OC(OC3CCC4(C)C(CCC5(C)C4CC=C4C6CC(C)(C)CCC6(C(=O)OC6OC(CO)C(O)C(O)C6O)CCC45C)C3(C)CO)C(O)C(O)C2O)C(O)C(O)C1O (stereo not given) | inactive | –
COc1ccc2cc(C(C)C(=O)Oc3ccc(C(N)=S)cc3)ccc2c1 (stereo not given) | inactive | –
C/C=C/C1=CC2=C(CO1)C(=O)C(C)(O)C(OC(=O)c1c(C)cc(OC)cc1O)C2 (stereo not given) | inactive | –
CC(=O)C1=C(C)N(c2cccc(C(F)(F)F)c2)C(=O)N[C@H]1c1ccc(C#N)nc1 | inactive | –
CC(=O)OC1C(c2ccccc2)CCC(c2ccccc2)C1OC(C)=O (stereo not given) | inactive | –
O=C1NC(Cc2c[nH]c3ccccc23)C(=O)NC1Cc1c[nH]c2ccccc12 (stereo not given) | inactive | –
C/C(=C\CCC1(C)C2CCC(C2)C1(C)O)C(=O)O (stereo not given) | inactive | –
C[C@@H]1C(=O)O[C@H]2C[C@]34[C@H]5C[C@@H](C(C)(C)C)[C@]36[C@@H](OC(=O)[C@H]6O)O[C@]4(C(=O)O5)[C@]21O | inactive | –
CC1(C)CC2C(O)c3cocc3CC(C)(O)C2C1 (stereo not given) | inactive | –
O=C(CO)[C@@H](O)[C@H](O[C@@H]1O[C@H](CO)[C@H](O)[C@H](O)[C@H]1O)[C@H](O)CO | inactive | –
C[C@H](C/C=C/C(C)(C)O)[C@H]1CC[C@@]2(C)[C@@H]3[C@@H](O[C@@H]4O[C@H](CO)[C@@H](O)[C@H](O)[C@H]4O)C=C4C(CC[C@H](O)C4(C)C)[C@]3(C=O)CC[C@]12C (stereo not given in full) | inactive | –
C=C[C@H]1C(O[C@@H]2O[C@H](CO)[C@@H](O)[C@H](O)[C@H]2O)OC=C2C(=O)N3CCc4c([nH]c5ccccc45)[C@H]3C[C@H]21 (stereo not given in full) | inactive | –
Cc1cc(Cl)ccc1COc1ccnn1-c1cc(C(=O)O)ccn1 | inactive | –
COc1cc2oc(-c3ccc(O)cc3O)cc2c(OC)c1CC=C(C)C | inactive | –
C=C1CC23CC1CCC2C12OC(=O)C(C)(CCC1O)C2C3C(=O)O (stereo not given) | inactive | –
O=C(Nc1ccccc1-c1cn2c(CN3CCNCC3)csc2n1)c1ccc2ccccc2n1 | inactive | –
C=CC(C)(O)CC[C@H]1C(=C)CCC2[C@](C)(C(=O)O)CCC[C@@]21C (stereo not given in full) | inactive | –
Cc1oc2ccccc2c1CNC(=O)NCc1cccs1 | inactive | –
COc1ccc(C2COc3cc(O)ccc3C2)c(O)c1 (stereo not given) | inactive | –
OC[C@H]1O[C@@H](OC[C@H]2O[C@@H](OC/C=C/c3ccccc3)[C@H](O)[C@@H](O)[C@@H]2O)[C@@H](O)[C@@H]1O | inactive | –
O=C(Nc1ccc(S(=O)(=O)Nc2ccccc2Cl)c(Cl)c1)c1ccccn1 | inactive | –
CC(C)NCC(C(=O)N1CCN(c2ncnc3c2C(C)CC3O)CC1)c1ccc(Cl)cc1 (stereo not given) | inactive | –
Cn1cncc1C(N)(c1ccc(Cl)cc1)c1ccc2c(c1)c(-c1cccc(Cl)c1)cc(=O)n2C (stereo not given) | inactive | –
C[C@H]1O[C@@H](O[C@H]2CC[C@@]3(C)C(CC[C@]4(C)C3CC=C3C5CC(C)(C)CC[C@]5(C(=O)O)CC[C@]34C(=O)O)C2(C)C)[C@H](O)[C@@H](O)[C@@H]1O (stereo not given in full) | inactive | –
C/C(=C\CC[C@@H](C)[C@H]1CC(O)[C@@]2(C)C3CC[C@H]4C(C)(C)[C@@H](OC5OCC(O)C(O)C5OC5OC(CO)C(O)C(O)C5O)CC[C@@]45C[C@@]35CC(O)[C@]12C)C(=O)O (stereo not given in full) | inactive | –
CC1OC(OC2C(CO)OC(OCC3OC(OC(=O)C45CCC(C)(C)CC4C4=CCC6C7(C)CCC(OC8OC(CO)C(O)C(OC9OC(CO)C(O)C(O)C9O)C8O)C(C)(C)C7CCC6(C)C4(C)CC5)C(O)C(O)C3O)C(O)C2O)C(O)C(O)C1OC1OC(CO)C(O)C(O)C1O (stereo not given) | – | -4.16% [at 12.4 µM] (inactive)
COC(=O)C1=COC(OC2OC(CO)C(O)C(O)C2O)C2C1C=CC2(O)CO (stereo not given) | inactive | –
Cc1ccc(-c2c(C(=O)CF)n(CCCO)c3ncnc(N)c23)cc1 | inactive | –
C[C@@H]1O[C@@H](O[C@@H]2[C@@H](O[C@@H]3O[C@@H](C)[C@H](O[C@@H]4OC[C@H](O)[C@H](O[C@@H]5OC[C@@H](O)[C@H](O)[C@H]5O)[C@H]4O)[C@@H](O[C@@H]4OC[C@](O)(CO)[C@H]4O)[C@H]3O)[C@H](OC(=O)[C@]34CCC(C)(C)C[C@H]3C3=CCC5[C@@]6(C)C[C@H](O)[C@H](O[C@@H]7O[C@H](CO[C@@H]8OC[C@H](O)[C@H](O)[C@H]8O)[C@@H](O)[C@H](O)[C@H]7O)C(C)(C)C6CC[C@@]5(C)[C@]3(C)C[C@H]4O)OC[C@H]2O)[C@H](O)[C@H](O)[C@H]1O (stereo not given in full) | – | -4.21% [at 12.4 µM] (inactive)

— PubChem BioAssay (NCATS)
